According to PubChem BioAssay (EPA / NIEHS):
Active and inactive are the calls of the source. The calls were made as follows: active = hit-call score of the fitted dose curve at least 0.9, where 1 is the maximum; inactive = score below 0.9.

Assays:
Details in all cases: mRNA level, 48 h; actives raise or lower the signal
[1] = read-out: Cytochrome P450 4A22 (Homo sapiens) (UniProt Q5TCH4); assay: LTEA_HepaRG_CYP4A22: Life Technologies and Expression Analysis (LTEA) Assay for Cytochrome P450 4A22 (CYP4A22) using HepaRG (AID 2283495)
Method in brief: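 Cryopreserved HepaRG cells, plated and cultured 48 h, then switched to serum-free induction medium and treated 48 h (duplicates, up to 100 uM, half-log steps, 0.5% DMSO). Expression change of CYP4A22 was fitted bidirectionally against vehicle.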

[2] = read-out: Cytochrome P450 7A1 (Homo sapiens) (UniProt P22680); assay: LTEA_HepaRG_CYP7A1: Life Technologies and Expression Analysis (LTEA) Assay for Cytochrome P450 7A1 (CYP7A1) using HepaRG (AID 2283496)
Method in brief: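 HepaRG cells plated 48 h, then switched to serum-free induction medium and exposed in duplicate for 48 h to 8-point half-log series from 100 uM in 0.5% DMSO. CYP7A1 mRNA by qRT-PCR (TaqMan), normalized to ACTB/GAPDH/POLR2A; bidirectional fit versus DMSO.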

[3] = read-out: Glutathione S-Transferase (GSTA2), GSTA2 (gene 2939); assay: LTEA_HepaRG_GSTA2: Life Technologies and Expression Analysis (LTEA) Assay for Glutathione S-Transferase (GSTA2) using HepaRG (AID 2283497)
Method in brief: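 HepaRG, 48 h dosing, 8-pt half-log CRC from 100 uM, 0.5% DMSO vehicle, n=2; RNA → Fluidigm TaqMan qRT-PCR; GSTA2 vs ACTB/GAPDH/POLR2A; gain/loss fit vs DMSO.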

[4] = read-out: Glutamate-cysteine ligase catalytic (GCLC), GCLC (gene 2729); assay: LTEA_HepaRG_GCLC: Life Technologies and Expression Analysis (LTEA) Assay for Glutamate-cysteine ligase catalytic (GCLC) using HepaRG (AID 2283498)
Method in brief: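 Read-out is GCLC transcript level by Fluidigm-based TaqMan qRT-PCR, normalized to three housekeeping genes and fitted in both directions relative to 0.5% DMSO. Human HepaRG cells received chemicals for 48 h, up to 100 uM.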

[5] = read-out: growth arrest and DNA damage 45 (GADD45G), GADD45G (gene 10912); assay: LTEA_HepaRG_GADD45G: Life Technologies and Expression Analysis (LTEA) Assay for growth arrest and DNA damage 45 (GADD45G) using HepaRG (AID 2283499)
Method in brief: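 Human hepatic HepaRG line treated 48 h with chemicals (eight concentrations, half-log steps from 100 uM); transcript induction or repression of GADD45G scored by qRT-PCR versus DMSO vehicle.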

[6] = read-out: Glutamate-cysteine ligase regulatory (GCLM), GCLM (gene 2730); assay: LTEA_HepaRG_GCLM: Life Technologies and Expression Analysis (LTEA) Assay for Glutamate-cysteine ligase regulatory (GCLM) using HepaRG (AID 2283500)
Method in brief: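 Cells were plated, cultured 48 h, switched to serum-free induction medium, then dosed in duplicate for 48 h at eight half-log concentrations up to 100 uM. RNA was then profiled by qRT-PCR; gain or loss versus DMSO was fitted.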

[7] = read-out: Glutathione S-transferase M3 (GSTM3), GSTM3 (gene 2947); assay: LTEA_HepaRG_GSTM3: Life Technologies and Expression Analysis (LTEA) Assay for Glutathione S-transferase M3 (GSTM3) using HepaRG (AID 2283501)
Method in brief: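 Changes in GSTM3 expression, an oxidative-stress marker, were scored by bidirectional curve fitting against 0.5% DMSO vehicle. Human HepaRG cultures received chemicals for 48 h in duplicate, highest concentration 100 uM with half-log dilutions.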

[8] = read-out: Heat shock 70 kDa protein 1 (HSPA1A), gene 3303; assay: LTEA_HepaRG_HSPA1A: Life Technologies and Expression Analysis (LTEA) Assay for Heat shock 70 kDa protein 1 (HSPA1A) using HepaRG (AID 2283502)
Method in brief: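 Readout is HSPA1A transcript level by microfluidic qRT-PCR, normalized to three housekeeping genes and analysed for gain or loss of signal relative to 0.5% DMSO. Human HepaRG cultures received test chemicals for 48 h at up to 100 uM.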

[9] = read-out: Hypoxia-inducible factor 1-alpha (Homo sapiens) (UniProt Q16665); assay: LTEA_HepaRG_HIF1A: Life Technologies and Expression Analysis (LTEA) Assay for Hypoxia-inducible factor 1 (HIF1A) Trancription factor using HepaRG (AID 2283503)
Method in brief: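 Differentiated HepaRG cells in serum-free induction medium exposed 48 h, in duplicate, to 8-point half-log series from 100 uM in 0.5% DMSO. HIF1A mRNA measured by TaqMan qRT-PCR, normalized to ACTB/GAPDH/POLR2A, fitted bidirectionally versus DMSO.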

[10] = read-out: 3-Hydroxy-3-Methylglutaryl-CoA Synthase 2 (HMGCS2), HMGCS2 (gene 3158); assay: LTEA_HepaRG_HMGCS2: Life Technologies and Expression Analysis (LTEA) Assay for 3-Hydroxy-3-Methylglutaryl-CoA Synthase 2 (HMGCS2) using HepaRG (AID 2283504)
Method in brief: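 Expression of HMGCS2 in human HepaRG liver cells is measured by qRT-PCR 48 h after dosing (highest 100 uM, half-log series, 0.5% DMSO). Values come from bidirectional concentration-response fitting with DMSO as baseline.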

[11] = read-out: HGF (gene 3082); assay: LTEA_HepaRG_HGF: Life Technologies and Expression Analysis (LTEA) Assay for Hepatocyte Growth Facto (HGF) using HepaRG (AID 2283505)
Method in brief: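 Gain or loss of HGF mRNA in human HepaRG liver cells after 48 h chemical exposure; eight concentrations up to 100 uM with 0.5% DMSO vehicle, quantified by TaqMan qRT-PCR.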

[12] = read-out: Insulin Like Growth Factor 1 (IGF1), IGF1 (gene 3479); assay: LTEA_HepaRG_IGF1: Life Technologies and Expression Analysis (LTEA) Assay for Insulin Like Growth Factor 1 (IGF1) using HepaRG (AID 2283506)
Method in brief: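 HepaRG, plated 48 h, then switched to serum-free induction media; test chemical 8-pt half-log from 100 uM (0.5% DMSO), duplicate, 48 h. Lysis in RLT, TaqMan qRT-PCR, norm. ACTB/GAPDH/POLR2A. Bidirectional fit vs DMSO.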

[13] = read-out: Intercellular Adhesion Molecule 1 (ICAM1), ICAM1 (gene 3383); assay: LTEA_HepaRG_ICAM1: Life Technologies and Expression Analysis (LTEA) Assay for Intercellular Adhesion Molecule 1 (ICAM1) using HepaRG (AID 2283507)
Method in brief: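 Gain or loss of transcript in HepaRG hepatic cells is quantified by qRT-PCR after 48 h chemical exposure (up to 100 uM, half-log steps), with DMSO as baseline.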

[14] = read-out: Insulin-like growth factor-binding protein 1 (IGFBP1), IGFBP1 (gene 3484); assay: LTEA_HepaRG_IGFBP1: Life Technologies and Expression Analysis (LTEA) Assay for Insulin-like growth factor-binding protein 1 (IGFBP1) using HepaRG (AID 2283508)
Method in brief: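 mRNA induction or loss was quantified by qRT-PCR after 48 h chemical exposure of human HepaRG cells, with 0.5% DMSO as vehicle and baseline. Concentration-response over eight points up to 100 uM.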

[15] = read-out: Interleukin 6 (IL6), IL6 (gene 3569); assay: LTEA_HepaRG_IL6: Life Technologies and Expression Analysis (LTEA) Assay for Interleukin 6 (IL6) using HepaRG (AID 2283509)
Method in brief: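 HepaRG, ~100,000 cells/well, 48 h pre-culture; serum-free induction medium; cmpd 8-pt half-log from 100 uM, 0.5% DMSO, duplicate, 48 h. Lysis in RLT, TaqMan qRT-PCR; gain or loss vs DMSO.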

[16] = read-out: Interleukin 6 Receptor (IL6R), IL6R (gene 3570); assay: LTEA_HepaRG_IL6R: Life Technologies and Expression Analysis (LTEA) Assay for Interleukin 6 Receptor (IL6R) using HepaRG (AID 2283510);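 as to AC50: differentiated human HepaRG liver cells in serum-free induction medium; TaqMan qRT-PCR signal normalized to ACTB GAPDH and POLR2A housekeeping genes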
Method in brief: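 Readout is IL6R transcript level by TaqMan qRT-PCR, normalized to three housekeeping genes and fitted bidirectionally against 0.5% DMSO controls. Human HepaRG cells received chemicals for 48 h in serum-free induction medium, highest concentration 100 uM.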

[17] = read-out: Potassium channel subfamily K member 1 (KCNK1), KCNK1 (gene 3775); assay: LTEA_HepaRG_KCNK1: Life Technologies and Expression Analysis (LTEA) Assay for Potassium channel subfamily K member 1 (KCNK1) using HepaRG (AID 2283511)
Method in brief: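 Gain or loss of KCNK1 mRNA is the read-out, quantified by qRT-PCR against three housekeeping genes after 48 h chemical treatment of human HepaRG liver cells. Concentrations ran from 100 uM downward in half-log steps, vehicle 0.5% DMSO.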

[18] = read-out: Keratin 19 (KRT19), KRT19 (gene 3880); assay: LTEA_HepaRG_KRT19: Life Technologies and Expression Analysis (LTEA) Assay for Keratin 19 (KRT19) using HepaRG (AID 2283512)
Method in brief: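 Gene-expression endpoint in the human liver line HepaRG after 48 h exposure to up to 100 uM test chemical with 0.5% DMSO vehicle; KRT19 mRNA by qRT-PCR, analyzed bidirectionally versus DMSO.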

[19] = read-out: JUN Transcription Factor, JUN (gene 3725); assay: LTEA_HepaRG_JUN: Life Technologies and Expression Analysis (LTEA) Assay for JUN Transcription Factor using HepaRG (AID 2283513)
Method in brief: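 Cells plated 48 h, medium switched to serum-free induction medium, then dosed 48 h (100 uM top, half-log dilutions, 0.5% DMSO). RNA isolated; JUN measured by qRT-PCR against three housekeeping genes; gain or loss fitted relative to DMSO.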

[20] = read-out: Lipase C (LIPC), LIPC (gene 3990); assay: LTEA_HepaRG_LIPC: Life Technologies and Expression Analysis (LTEA) Assay for Lipase C (LIPC) using HepaRG (AID 2283514)
Method in brief: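 Read-out is LIPC transcript level by TaqMan qRT-PCR, normalized to three housekeeping genes, after 48 h chemical treatment of human HepaRG liver cells. Curves span eight concentrations topping at 100 uM; activity in either direction scored relative to 0.5% DMSO.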

Measured: AC50

Hypoxia-inducible factor 1-alpha (Homo sapiens), sequence (Q16665 whole entry, looked up): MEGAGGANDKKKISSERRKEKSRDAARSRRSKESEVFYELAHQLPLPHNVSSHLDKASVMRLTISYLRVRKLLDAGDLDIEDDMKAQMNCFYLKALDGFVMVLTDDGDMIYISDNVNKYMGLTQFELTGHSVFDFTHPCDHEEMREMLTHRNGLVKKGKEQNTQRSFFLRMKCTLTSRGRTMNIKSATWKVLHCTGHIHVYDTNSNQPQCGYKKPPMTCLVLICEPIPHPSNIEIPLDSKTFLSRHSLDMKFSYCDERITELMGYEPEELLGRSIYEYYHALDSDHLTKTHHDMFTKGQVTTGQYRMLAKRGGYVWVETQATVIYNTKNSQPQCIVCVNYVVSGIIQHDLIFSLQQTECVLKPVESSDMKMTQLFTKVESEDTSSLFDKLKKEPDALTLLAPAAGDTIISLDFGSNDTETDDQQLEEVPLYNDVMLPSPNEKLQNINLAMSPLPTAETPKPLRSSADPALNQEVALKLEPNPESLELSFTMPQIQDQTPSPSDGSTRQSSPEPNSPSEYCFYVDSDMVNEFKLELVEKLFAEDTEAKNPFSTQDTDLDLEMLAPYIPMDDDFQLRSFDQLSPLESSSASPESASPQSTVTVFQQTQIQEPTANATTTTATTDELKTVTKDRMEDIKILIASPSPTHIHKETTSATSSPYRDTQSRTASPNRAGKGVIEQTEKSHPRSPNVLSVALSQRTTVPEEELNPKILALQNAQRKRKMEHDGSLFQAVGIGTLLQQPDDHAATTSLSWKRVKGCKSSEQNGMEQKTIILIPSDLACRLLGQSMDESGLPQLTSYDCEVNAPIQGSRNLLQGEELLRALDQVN

O=c1c(-c2ccc(O)cc2)coc2cc(O)cc(O)c12
inactive: all assays above

Clc1ccccc1C(c1ccccc1)(c1ccccc1)n1ccnc1
inactive: [7] | [8] | [17]
active: [1] 15.7 µM | [2] 28.5 µM | [3] 50 µM | [4] 63 µM | [5] 28 µM | [6] 24.2 µM | [10] 24.3 µM | [11] 26.7 µM | [12] 15.8 µM | [13] 90.6 µM | [14] 16.7 µM | [15] 88.6 µM | [16] 93 µM | [18] 20.2 µM | [19] 66 µM | [20] 93.1 µM

CCCCCCCCCCCCO
not listed: [2]
inactive: all other assays above

O=C(O)Cc1cc(I)c(Oc2ccc(O)c(I)c2)c(I)c1
inactive: [4] | [7]
active: [1] 0.063 µM | [2] 56.8 µM | [3] 84.7 µM | [5] 70.3 µM | [6] 79 µM | [8] 79.7 µM | [10] 77.1 µM | [11] 66.8 µM | [12] 93.7 µM | [13] 64.4 µM | [14] 71.1 µM | [15] 80.4 µM | [16] 42.7 µM | [17] 64.3 µM | [18] 0.631 µM | [19] 80.7 µM | [20] 88.5 µM
